Bioassay records deposited in PubChem by National Center for Advancing Translational Sciences (NCATS).
This excerpt belongs to a sample that is enriched for hits.
CHX counter: counter-screen for Shiga toxin inhibitors: cycloheximide protein synthesis inhibition. 12% of 300,000 active. cell reporter, cycloheximide protein synthesis inhibition counterscreen. AID 2314. max response, %; in the data active = max response mostly above about 13%, no sharp cut-off; inactive = mostly below about 14%; also: read at 38.3 µM for the half of the compounds with a filed dose; 0% is about no effect
NS1 inh: blocks influenza NS1 protein function | Potency, µM (doses to about 46.1 µM), inactives show top-dose activity, positive = more growth | 0.4% of 270,000 active | AID 2326; also: potency is read from the fitted curve at half-maximal effect; actives are rising curves; nearly all actives have a fitted effect of over 50% in size
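A cell-based growth assay was used: compounds that relieve NS1-induced slow growth of budding yeast raise OD600. Assay medium was yeast nitrogen base with ammonium sulphate and -URA supplement, pH 6.0, with 2% galactose.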
TbPYK inhibitor: T. brucei pyruvate kinase inhibition. AID 624173. Q57TT1. TbPYK enzyme, Kinase-Glo Plus ATP luminescence, 45 min. Potency, µM (series often up to 76.8 µM), inactives show at the top dose activity, negative = inhibition, hits mostly inhibitors. 0.12% of 410,000 active; active = well fitted curve in the direction sought with a large enough effect; inconclusive = small, poorly fitted or top-dose-only effect, or another doubt; inactive = no such curve, though single readings can be large; an effect the other way counts as inactive or inconclusive; also: potency is read from the fitted curve at half-maximal effect; % is scaled to controls: 0 for no effect and ±100 for the full control effect; nearly all actives have a fitted effect of over 50% in size
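Glycolytic pyruvate kinase of T. brucei was incubated with substrate, test compound and 130 uM ADP for 45 minutes at room temperature. Luminescent Kinase-Glo Plus signal was measured after 10 minutes.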
LmPK inh: inhibitors of Leishmania mexicana pyruvate kinase. Q27686. purified LmPK, Kinase-Glo ATP luminescence, 1 h. Potency, µM (doses to about 57.5 µM), inactives show top-dose activity change, negative = inhibition, most hits filed as inhibitors. 0.37% of 290,000 active; active = well fitted curve in the direction sought with a large enough effect; inconclusive = small, poorly fitted or top-dose-only effect, or another doubt; inactive = no such curve, though single readings can be large; an effect the other way counts as inactive or inconclusive; also: potency is read from the fitted curve at half-maximal effect; % is scaled to controls: 0 for no effect and ±100 for the full control effect
Target sequence (Q27686 whole entry, looked up): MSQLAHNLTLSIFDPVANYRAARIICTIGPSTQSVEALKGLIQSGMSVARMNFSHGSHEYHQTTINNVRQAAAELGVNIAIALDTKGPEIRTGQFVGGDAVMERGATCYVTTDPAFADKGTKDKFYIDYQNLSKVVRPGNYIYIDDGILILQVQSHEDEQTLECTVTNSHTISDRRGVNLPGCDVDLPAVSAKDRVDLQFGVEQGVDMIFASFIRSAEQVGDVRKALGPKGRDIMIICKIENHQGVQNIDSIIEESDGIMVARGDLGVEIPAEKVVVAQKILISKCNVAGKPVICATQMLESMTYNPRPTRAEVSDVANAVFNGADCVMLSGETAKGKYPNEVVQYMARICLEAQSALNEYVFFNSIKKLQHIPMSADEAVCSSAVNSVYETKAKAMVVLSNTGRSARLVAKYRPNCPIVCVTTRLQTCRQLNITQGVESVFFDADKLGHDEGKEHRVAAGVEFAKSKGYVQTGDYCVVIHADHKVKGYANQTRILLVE
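In 50 mM imidazole pH 7.2 with 7 mM MgCl2, LmPK (0.1 nM) turned over PEP (0.5 mM) and ADP (0.1 mM) for 1 h at room temperature. Luciferase read-out of ATP.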
Shiga inhibitor: Shiga toxin inhibition. Vero cells, Shiga toxin protein synthesis inhibition reporter. 9.2% of 290,000 active. inhibition, % at 38.7 µM; in the data active = inhibition mostly above about 28%, no sharp cut-off; inactive = mostly below about 43%; also: 0% is about no effect
SARS PLpro yeast: SARS-CoV PLP inhibition in yeast | S. cerevisiae expressing SARS-CoV PLpro, growth rescue | Potency, µM (doses to about 32.9 µM), for the others: at the highest dose activity, positive = growth rescue, hits mostly activators | 0.19% of 330,000 active | AID 485353; also: potency is read from the fitted curve at half-maximal effect; 0% is about no effect; nearly all actives have a fitted effect of over 55% in size
* marks the source's active call; other numbers are inactive results; [ ] = dose if it differs, or a comment. Unless noted, calls follow the shape of the full dose curve.

What do the screens show for `COc1ccc(C(=O)N2CCc3ccc(NC(=O)c4ccccn4)cc3C2)cc1F`?
CHX counter: 41.7*; NS1 inh: -31.9%; TbPYK inhibitor: -4.6%; LmPK inh: -5.1%; Shiga inhibitor: 55.8*; SARS PLpro yeast: -17.4%

How did CC(=O)NNS(=O)(=O)c1scc(S(=O)(=O)c2ccc(Cl)cc2)c1C do in these assays?
CHX counter: -4.8; NS1 inh: 3.4%; TbPYK inhibitor: 6.9%; LmPK inh: -1.0%; Shiga inhibitor: -5.0; SARS PLpro yeast: 0.9%

What do the screens show for `O=C(NNC(=O)c1cccc(C(F)(F)F)c1)c1ccncc1`?
CHX counter: 4.9; NS1 inh: -4.0%; TbPYK inhibitor: 0.4%; LmPK inh: -4.2%; Shiga inhibitor: 9.8; SARS PLpro yeast: -0.2%

How did CCOC(=O)CN1N=C(/C=C/c2ccc(OCC)cc2)CCC1=O do in these assays?
CHX counter: 30.0*; TbPYK inhibitor: -6.2%; LmPK inh: 6.7%; Shiga inhibitor: 34.2; SARS PLpro yeast: -1.2%

Results for Cc1cc(C)c(NC(=O)CN(CC(=O)O)CC(=O)O)c(C)c1Br ?
TbPYK inhibitor: -6.3%

Results for Cc1ccc(NC(=O)c2ccc(CSc3nccc(C)n3)cc2)cc1 ?
CHX counter: 12.2; NS1 inh: -67.5%; TbPYK inhibitor: 3.6%; LmPK inh: 8.5%; Shiga inhibitor: 18.2; SARS PLpro yeast: -1.9%

What do the screens show for `Cc1ccc(-c2csc3ncnc(N4CCN(C(=O)c5ccco5)CC4)c23)cc1`?
TbPYK inhibitor: 4.2%; SARS PLpro yeast: -0.5%

How did CCOC(=O)c1nnsc1Nc1ccc(C)c(C)c1 do in these assays?
CHX counter: 43.5*; TbPYK inhibitor: inconclusive; LmPK inh: -0.3%; Shiga inhibitor: 59.4*; SARS PLpro yeast: -1.5%

How did CCN(CCn1cccn1)Cc1nc(-c2ccc(OC)cc2)no1 do in these assays?
CHX counter: 4.3; NS1 inh: -4.2%; TbPYK inhibitor: 1.4%; LmPK inh: -5.6%; Shiga inhibitor: 14.1; SARS PLpro yeast: -0.4%

Results for O=C(NCCc1ccc(Cl)cc1)Nc1ccc(F)cc1 ?
CHX counter: 28.7*; NS1 inh: -13.0%; TbPYK inhibitor: -8.6%; LmPK inh: 1.3%; Shiga inhibitor: 49.6; SARS PLpro yeast: -1.5%

Results for OC1(c2nc3ccccc3[nH]2)CCCCC1 ?
TbPYK inhibitor: 2.7%; SARS PLpro yeast: 0.7%

Results for COc1ccc(/C=C2\Cc3ccccc3C2=O)cc1OC ?
CHX counter: 27.7*; NS1 inh: -33.9%; TbPYK inhibitor: 4.2%; LmPK inh: -1.0%; Shiga inhibitor: 75.0*; SARS PLpro yeast: -0.6%

How did COC(=O)c1ccccc1NC(=S)NC(C)=O do in these assays?
CHX counter: -2.2; NS1 inh: 2.6%; TbPYK inhibitor: 0.2%; LmPK inh: -0.1%; Shiga inhibitor: -4.0; SARS PLpro yeast: 0.2%

What do the screens show for `CCCn1c(C)cc(C(=O)COc2ccc(C)nc2[N+](=O)[O-])c1C`?
CHX counter: 15.1*; NS1 inh: -0.4%; TbPYK inhibitor: -11.5%; LmPK inh: 3.0%; Shiga inhibitor: 85.0*; SARS PLpro yeast: 1.4%

How did CCOC(=O)C1=C(O)/C(=C\c2cccs2)N=C1C do in these assays?
CHX counter: -1.3; NS1 inh: 1.9%; TbPYK inhibitor: 2.8%; LmPK inh: 4.8%; Shiga inhibitor: -13.5; SARS PLpro yeast: -13.5%

Results for Cc1ccc(C)c(-n2c(Cc3cccs3)n[nH]c2=S)c1 ?
CHX counter: -0.6; NS1 inh: 15.9%; TbPYK inhibitor: inconclusive; LmPK inh: 10µM*; Shiga inhibitor: -16.3; SARS PLpro yeast: -21.9%

How did COc1ccc(/C=C/C(=O)Nc2ccccc2C(F)(F)F)cc1OC do in these assays?
CHX counter: -3.6; NS1 inh: -8.3%; TbPYK inhibitor: 0.4%; LmPK inh: 1.1%; Shiga inhibitor: -26.0; SARS PLpro yeast: 1.3%

How did COc1ccc(S(=O)(=O)N2CCC(C(=O)NC3CCCCC3)CC2)cc1OC do in these assays?
TbPYK inhibitor: -8.3%; SARS PLpro yeast: -5.2%

How did COc1ccc(/C=C2\SC(=S)N(CCC(=O)Nc3cccc(O)c3)C2=O)cc1 do in these assays?
CHX counter: 39.1*; NS1 inh: 20.0%; TbPYK inhibitor: -0.8%; LmPK inh: -4.3%; Shiga inhibitor: 62.2*; SARS PLpro yeast: 5.6%

Results for Cc1cccc(C2=N[C@@H](CC(C)C)CO2)c1 ?
CHX counter: 33.5*; Shiga inhibitor: active

How did O=C(CC(c1ccco1)S(=O)(=O)c1ccccc1)c1ccc(F)cc1 (centres undefined) do in these assays?
CHX counter: 25.0*; NS1 inh: -11.9%[9.22 µM]; TbPYK inhibitor: -7.5%; LmPK inh: -10.0%; Shiga inhibitor: 38.9*; SARS PLpro yeast: -21.8%

What do the screens show for `COc1ccc(-c2cc(-c3ccccc3O)[nH]n2)cc1`?
CHX counter: 54.5*; NS1 inh: -193.6%; TbPYK inhibitor: 12.3%; LmPK inh: -15.2%; Shiga inhibitor: 71.5*; SARS PLpro yeast: -29.2%

How did CNC(=O)NC(=O)C(C)OC(=O)c1c2c(nc3ccccc13)/C(=C/c1cccs1)CC2 (centres undefined) do in these assays?
CHX counter: 32.4*; NS1 inh: inconclusive; TbPYK inhibitor: -11.3%; LmPK inh: -1.0%; Shiga inhibitor: 23.0*; SARS PLpro yeast: 5.5%

How did CCOC(=O)COn1c(=O)c(-c2ccc(F)cc2)[n+]([O-])c2ccccc21 do in these assays?
CHX counter: -4.1; NS1 inh: -3.3%; TbPYK inhibitor: 0.5%; LmPK inh: 2.6%; Shiga inhibitor: -1.0; SARS PLpro yeast: 1.6%

How did O=C(CCc1nnc(-c2ccccc2)o1)NCc1cc(F)ccc1F do in these assays?
CHX counter: 16.8*; NS1 inh: 0.7%; TbPYK inhibitor: -3.7%; LmPK inh: 2.9%; Shiga inhibitor: 29.0; SARS PLpro yeast: 0.8%

What do the screens show for `Cc1ccc(OCCNC(=O)c2ccc3ccccc3n2)cc1`?
CHX counter: 10.5; NS1 inh: -5.8%; TbPYK inhibitor: 20.5%; LmPK inh: 0.6%; Shiga inhibitor: 38.9; SARS PLpro yeast: -2.6%

How did COc1ccc(CC(=O)Nc2cccc(-c3ccc4nnc(C)n4n3)c2)cc1OC do in these assays?
CHX counter: 1.2; TbPYK inhibitor: -3.3%; LmPK inh: -2.6%; Shiga inhibitor: 1.0; SARS PLpro yeast: 1.5%

How did O=C(Nc1ccc(NC(=O)c2cccnc2Cl)cc1)c1cccc(Cl)c1 do in these assays?
CHX counter: 21.0; NS1 inh: -13.0%; TbPYK inhibitor: -3.0%; LmPK inh: 10.7%; Shiga inhibitor: 39.6*; SARS PLpro yeast: -0.7%

What do the screens show for `CC(C)CN1CCC(=O)N([C@H](CSc2ccc(Br)cc2)Cc2ccccc2)CC1`?
CHX counter: -2.0; NS1 inh: 1.9%; TbPYK inhibitor: 3.9%; LmPK inh: -3.3%; Shiga inhibitor: -5.2; SARS PLpro yeast: -0.7%

What do the screens show for `O=C(Nc1ccc(Br)cn1)c1ccc2ccccc2c1`?
CHX counter: 29.4*; NS1 inh: 0.1%; TbPYK inhibitor: -6.1%; LmPK inh: 7.4%; SARS PLpro yeast: 2.4%

How did CCS(=O)CCSc1nc2ccccc2s1 (centres undefined) do in these assays?
CHX counter: 32.0*; NS1 inh: -0.2%; TbPYK inhibitor: 1.6%; LmPK inh: 1.1%; Shiga inhibitor: 120.6*; SARS PLpro yeast: -1.2%

Results for O=C(OCC#CCSc1nnc(-c2ccc(Br)cc2)o1)c1cccs1 ?
CHX counter: 12.9; NS1 inh: -19.4%; TbPYK inhibitor: 5.7%; LmPK inh: -4.4%; Shiga inhibitor: 36.9; SARS PLpro yeast: inconclusive
